In the supplement of paper PMC13380429:

Tested on: Vero E6 infected with SARS-CoV-2
Test: inhibition of SARS-CoV-2 cytopathic effect; higher = more antiviral protection, active = above 15
Conditions: 48 h

Measured: inhibition of SARS-CoV-2 cytopathic effect

Clc1cccc(N2CCNCC2)c1
inactive: 1 nM -1.68% | 8.33 nM -2.45% | 100 nM -0.72% | 833.33 nM -3.2% | 10000 nM -2.99%

CC(=O)OCC1=C(C(=O)O)N2C(=O)[C@@H](NC(=O)CSc3ccncc3)[C@H]2SC1 [cephapirin]
inactive: 1 nM -1.67% | 8.33 nM 4.78% | 100 nM 6.28% | 833.33 nM 5.89% | 10000 nM 2.88%

Nc1ncnc2c1ncn2[C@@H]1O[C@H](C[C@@H](N)CC[C@H](N)C(=O)O)[C@@H](O)[C@H]1O [sinefungin]
inactive: 1 nM -10.5% | 8.33 nM -10.2% | 100 nM -10% | 833.33 nM -7.77% | 10000 nM -7.24%

O=C(O)/C=C(/CC(=O)O)C(=O)O [cis-aconitic-acid]
inactive: 1 nM 0.99% | 8.33 nM 0.49% | 100 nM -3.45% | 833.33 nM -2.25% | 10000 nM 0.81%
